Experimental findings from PubChem BioAssay are described below.

Each structure is given as a SMILES string. Active and inactive are the calls of the source.

Assay [1] is described as follows: binders of probe aFSTL3 on microarray, primary screen, stem cell growth factor project, biochemical, small-molecule microarray, fluorescence 635/667 (AID 1064).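 Note: measures binding of the biotinylated anti-FSTL3 antibody to printed compounds.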 Conditions: higher = more signal.
The nature of assay [2]: binders from COS7 lysate, DM2A8 probe, primary screen, torsin A project, cell lysate, small-molecule microarray, fluorescence 635/667 (AID 1065). Conditions: higher = more signal, COS7 lysate expressing mutant human TOR1A.
Assay [3] is described as follows: binders of probe aFGF2 on microarray, primary screen, stem cell growth factor project, biochemical, small-molecule microarray, fluorescence 635/667 (AID 1067).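 Note: measures binding of biotinylated aFGF2 protein to printed compounds on slides; z-score merges feature fluorescence and signal-to-noise across triplicate slides.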 Conditions: higher = more signal.
Assay [4] is described as follows: binders of probe aFGF10 on microarray, primary screen, stem cell growth factor project, biochemical, small-molecule microarray, fluorescence 635/667 (AID 1071).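 Note: score merges 667 nm spot intensity and signal to noise from triplicate slides.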 Conditions: higher = more signal.
For assay [5], the target named is Neurogenic locus notch homolog protein 2 (Homo sapiens) (UniProt Q04721). As to the kind of experiment: Notch2 binders on small-molecule microarrays, primary screen, biochemical, small-molecule microarray, 635 nm fluorescence, stem cell growth factors (AID 1073). Conditions: Notch2 binding, higher = more signal.
Chain of Neurogenic locus notch homolog protein 2 (Homo sapiens) (Q04721 whole entry, looked up, canonical isoform): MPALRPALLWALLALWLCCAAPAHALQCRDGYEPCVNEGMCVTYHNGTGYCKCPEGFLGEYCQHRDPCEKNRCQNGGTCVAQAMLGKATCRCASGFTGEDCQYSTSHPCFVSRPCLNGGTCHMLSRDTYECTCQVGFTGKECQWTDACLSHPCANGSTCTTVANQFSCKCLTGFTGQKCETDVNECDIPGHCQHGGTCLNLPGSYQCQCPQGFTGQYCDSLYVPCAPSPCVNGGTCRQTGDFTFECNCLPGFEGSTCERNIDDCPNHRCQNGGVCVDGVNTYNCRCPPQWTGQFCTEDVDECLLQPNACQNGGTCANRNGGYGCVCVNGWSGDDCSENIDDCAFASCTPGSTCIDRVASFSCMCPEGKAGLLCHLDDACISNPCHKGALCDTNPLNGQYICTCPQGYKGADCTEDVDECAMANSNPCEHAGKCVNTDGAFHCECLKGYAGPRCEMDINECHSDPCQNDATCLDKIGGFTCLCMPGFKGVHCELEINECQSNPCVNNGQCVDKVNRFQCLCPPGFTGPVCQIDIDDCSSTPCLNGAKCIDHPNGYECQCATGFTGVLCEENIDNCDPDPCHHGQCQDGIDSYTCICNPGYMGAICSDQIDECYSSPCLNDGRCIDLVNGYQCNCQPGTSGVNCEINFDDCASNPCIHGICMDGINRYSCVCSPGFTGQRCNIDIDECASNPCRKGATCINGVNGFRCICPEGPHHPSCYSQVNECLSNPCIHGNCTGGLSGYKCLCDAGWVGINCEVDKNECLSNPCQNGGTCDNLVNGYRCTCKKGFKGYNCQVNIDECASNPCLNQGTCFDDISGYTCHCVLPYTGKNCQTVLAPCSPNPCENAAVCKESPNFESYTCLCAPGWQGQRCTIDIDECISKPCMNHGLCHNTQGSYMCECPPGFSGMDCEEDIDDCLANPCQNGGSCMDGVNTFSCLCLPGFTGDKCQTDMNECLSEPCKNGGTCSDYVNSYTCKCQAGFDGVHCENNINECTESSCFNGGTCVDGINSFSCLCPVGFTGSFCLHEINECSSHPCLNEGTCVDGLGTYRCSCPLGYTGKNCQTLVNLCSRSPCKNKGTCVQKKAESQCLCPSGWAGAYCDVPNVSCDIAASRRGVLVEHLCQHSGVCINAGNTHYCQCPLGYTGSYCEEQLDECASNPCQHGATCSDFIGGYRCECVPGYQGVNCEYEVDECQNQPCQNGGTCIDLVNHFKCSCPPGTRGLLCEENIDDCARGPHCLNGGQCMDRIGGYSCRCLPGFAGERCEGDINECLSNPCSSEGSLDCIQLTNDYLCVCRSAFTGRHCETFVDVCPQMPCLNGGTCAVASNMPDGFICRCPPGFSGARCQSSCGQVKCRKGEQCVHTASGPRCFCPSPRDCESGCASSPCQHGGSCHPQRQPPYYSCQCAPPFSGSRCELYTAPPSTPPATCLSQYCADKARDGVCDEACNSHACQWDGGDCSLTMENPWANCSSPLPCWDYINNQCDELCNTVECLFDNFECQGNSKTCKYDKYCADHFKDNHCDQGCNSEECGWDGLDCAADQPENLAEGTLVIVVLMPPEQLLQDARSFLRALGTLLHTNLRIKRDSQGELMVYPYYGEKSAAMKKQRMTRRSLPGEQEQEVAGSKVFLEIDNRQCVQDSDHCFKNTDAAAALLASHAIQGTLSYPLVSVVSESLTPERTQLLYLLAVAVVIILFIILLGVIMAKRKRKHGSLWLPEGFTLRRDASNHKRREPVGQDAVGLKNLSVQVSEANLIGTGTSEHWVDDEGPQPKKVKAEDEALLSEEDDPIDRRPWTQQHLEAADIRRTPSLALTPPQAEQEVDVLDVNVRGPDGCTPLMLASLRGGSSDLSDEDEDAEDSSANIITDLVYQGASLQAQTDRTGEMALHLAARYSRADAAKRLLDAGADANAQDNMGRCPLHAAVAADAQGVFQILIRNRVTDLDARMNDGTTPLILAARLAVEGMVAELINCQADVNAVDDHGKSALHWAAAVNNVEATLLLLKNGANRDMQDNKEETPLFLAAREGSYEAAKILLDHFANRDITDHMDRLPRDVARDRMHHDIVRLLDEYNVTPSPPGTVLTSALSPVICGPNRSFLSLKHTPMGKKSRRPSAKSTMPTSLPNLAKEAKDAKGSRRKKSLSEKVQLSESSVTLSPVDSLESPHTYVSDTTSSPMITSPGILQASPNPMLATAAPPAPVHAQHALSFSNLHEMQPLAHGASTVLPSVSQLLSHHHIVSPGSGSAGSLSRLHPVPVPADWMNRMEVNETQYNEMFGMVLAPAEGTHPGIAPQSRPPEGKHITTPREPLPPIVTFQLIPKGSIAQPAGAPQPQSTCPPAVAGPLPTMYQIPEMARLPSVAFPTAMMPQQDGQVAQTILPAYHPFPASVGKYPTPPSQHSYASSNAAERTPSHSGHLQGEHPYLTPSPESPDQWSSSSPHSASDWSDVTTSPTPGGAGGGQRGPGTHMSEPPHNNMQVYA
Assay [6] addresses Pro-neuregulin-1, membrane-bound isoform (Homo sapiens) (UniProt Q02297). As to the kind of experiment: NRG1 binders on small-molecule microarrays, primary screen, psychiatric disease protein project, biochemical, small-molecule microarray, fluorescence 635/667 (AID 1075).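 Note: score combines 667 nm spot fluorescence with signal to noise.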 Conditions: NRG1 binding, 635 nm fluorescence, higher = more signal.
In assay [7] the test system is Neuregulin-1 EGF-like domain. As to the kind of experiment: binders of neuregulin-1 EGF-like domain, primary screen, biochemical, small-molecule microarray, 635 nm fluorescence (AID 1081).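 Note: binding of the protein to compounds printed on small-molecule microarray slides.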 Conditions: small-molecule microarray binding, higher = more signal.
Assay [8] in a line: FRG1 promoter luciferase signal modulators, primary screen, FRG1 inhibition for FSHD, cell-based, C2C12 myotubes, firefly/Renilla luciferase, luminescence (AID 1084). Conditions: higher = more signal, called active from +8 up or from −8 down.
Assay [9] in a line: binders of probe aFST on microarray, primary screen, stem cell growth factor project, biochemical, small-molecule microarray, fluorescence 635/667 (AID 1086).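 Note: score merges 667 nm fluorescence with signal-to-noise of each printed compound spot.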 Conditions: higher = more signal.
The nature of assay [10]: binders of probe aHhip on microarray, primary screen, stem cell growth factor project, biochemical, small-molecule microarray, fluorescence 635/667 (AID 1087).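 Note: score merges spot fluorescence at 667nm with spot signal to noise ratio.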 Conditions: higher = more signal.
Assay [11] relates to PRMT1 (protein arginine N-methyltransferase 1). In words: PRMT1 binders on small-molecule microarrays, primary screen, biochemical, small-molecule microarray, 635 nm fluorescence (AID 1088).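 Note: binding of Prmt1 protein to compounds spotted on small-molecule microarray slides.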 Conditions: small-molecule microarray binding, higher = more signal.
Assay [12] in a line: yeast growth modulation, basal conditions, primary screen, YJM789 clinical isolate, OD600, 24 h (AID 1089).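 Note: growth of clinical yeast isolate S. cerevisiae YJM 789 seeded 1000 cells per well; test concentration not given here.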 Conditions: S. cerevisiae YJM789 growth, higher = more signal, called active from +8 up or from −8 down.
The nature of assay [13]: fission yeast growth modulation, primary screen, strain 972, OD600, 24 h, no modulator (AID 1090).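 Note: basal condition with compound alone and no growth modifier present; test concentration not given here.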 Conditions: S. pombe 972 growth, higher = more signal, called active from +8 up or from −8 down.
A short description of assay [14]: S. cerevisiae growth modulation with rapamycin, primary screen, strain BY4716, OD600, 96 h (AID 1091). Note: test concentration not given here. Conditions: higher = more signal, called active from +8 up or from −8 down.
Assay [15] has as its target Torsin-1A-interacting protein 2 (Homo sapiens) (UniProt Q8NFQ8). In words: LULL1 binders on small-molecule microarray, primary screen, cell lysate, human LULL1 lysate, 635/667 nm fluorescence (AID 1092).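 Note: probe is lysate of COS7 cells overexpressing human LULL1; score merges per-feature 667 nm fluorescence with signal-to-noise.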 Conditions: hLULL1 lysate binding, 635 nm fluorescence, higher = more signal.
Assay [16] in a line: E. coli growth modulation, two-sided OD650, primary screen, E. coli filamentation project, strain DRC41, 24 h (AID 1093).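 Note: MC1000 strain lacking acrAB efflux and sulA so SOS filamentation is blocked; test concentration not given here.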 Conditions: OD650, 24 h, higher = more signal, called active from +8 up or from −8 down.
Assay [17] in a line: small-molecule microarray binders of probe aLefty2, primary screen, biochemical, biotinylated probe, 635/667 nm fluorescence (AID 1094).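 Note: score merges spot fluorescence near 667 nm with spot signal-to-noise ratio.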 Conditions: higher = more signal.
Assay [18] relates to Noggin (protein binding on small-molecule microarray). As to the kind of experiment: Noggin binders on small-molecule microarray, primary screen, biochemical, 635/667 nm fluorescence (AID 1095).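 Note: score merges 667 nm feature fluorescence with signal to noise over triplicate slides.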 Conditions: 635 nm fluorescence, higher = more signal.
For assay [19], the target named is Neurogenic locus notch homolog protein 3 (Homo sapiens) (UniProt Q9UM47). In words: NOTCH3 binders on small-molecule microarray, primary screen, biochemical, 635/667 nm fluorescence (AID 1096). Conditions: NOTCH3 binding, 635 nm fluorescence, higher = more signal.
Assay [20] is described as follows: small-molecule microarray binders of probe aEGFR, primary screen, biochemical, biotinylated probe, 635/667 nm fluorescence (AID 1097).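 Note: probe is a biotinylated anti-EGFR antibody binding compounds printed on slides; score combines fluorescence near 667 nm and signal to noise of each spot.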 Conditions: higher = more signal.

Chain of Pro-neuregulin-1, membrane-bound isoform (Homo sapiens) (Q02297 whole entry, looked up, the tested form may be a part, canonical isoform): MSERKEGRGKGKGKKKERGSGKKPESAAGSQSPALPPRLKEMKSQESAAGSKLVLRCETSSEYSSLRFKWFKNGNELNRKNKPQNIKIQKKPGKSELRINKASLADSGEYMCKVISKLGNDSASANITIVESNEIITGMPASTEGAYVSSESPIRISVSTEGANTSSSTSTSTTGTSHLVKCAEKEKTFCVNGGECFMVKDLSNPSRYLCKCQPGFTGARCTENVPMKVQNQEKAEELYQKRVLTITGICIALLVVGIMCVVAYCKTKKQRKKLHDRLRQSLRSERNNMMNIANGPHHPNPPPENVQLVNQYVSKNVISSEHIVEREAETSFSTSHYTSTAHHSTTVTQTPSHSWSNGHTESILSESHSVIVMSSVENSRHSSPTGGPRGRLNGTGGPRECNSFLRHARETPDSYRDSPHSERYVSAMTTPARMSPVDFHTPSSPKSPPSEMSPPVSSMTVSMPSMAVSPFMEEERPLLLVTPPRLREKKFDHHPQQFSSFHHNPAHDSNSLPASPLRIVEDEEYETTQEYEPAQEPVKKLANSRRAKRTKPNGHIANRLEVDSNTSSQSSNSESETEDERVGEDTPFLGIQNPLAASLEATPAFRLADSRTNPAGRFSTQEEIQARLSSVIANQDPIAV
Chain of Torsin-1A-interacting protein 2 (Homo sapiens) (Q8NFQ8 whole entry, looked up): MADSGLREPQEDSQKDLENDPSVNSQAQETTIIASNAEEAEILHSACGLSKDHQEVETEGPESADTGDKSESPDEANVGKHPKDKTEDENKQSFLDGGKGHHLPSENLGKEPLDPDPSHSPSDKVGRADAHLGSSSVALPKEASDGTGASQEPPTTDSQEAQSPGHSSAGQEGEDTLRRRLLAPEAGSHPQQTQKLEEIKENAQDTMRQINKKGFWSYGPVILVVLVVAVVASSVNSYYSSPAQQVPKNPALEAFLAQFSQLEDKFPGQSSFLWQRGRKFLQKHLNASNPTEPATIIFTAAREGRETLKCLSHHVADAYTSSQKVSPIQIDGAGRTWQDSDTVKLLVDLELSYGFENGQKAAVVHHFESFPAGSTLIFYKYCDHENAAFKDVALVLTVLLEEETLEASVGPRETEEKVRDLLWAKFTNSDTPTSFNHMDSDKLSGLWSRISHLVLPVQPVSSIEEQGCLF

Take `COC(=O)c1c(CC[C@@H](CO)NC(=O)N[C@@H](C)Cn2cc(-c3ccccn3)nn2)oc(C(C)=O)c1C(=O)OC`: the composite z-score in assay [1] was -0.291; in assay [2], 0.334; in [3], -0.076; in assay [4] it was 0.384; in assay [5], -0.127; in [6], 1.66. The composite z-score in assay [7] was 1.29; in assay [9], -0.205; in assay [10], -0.0237; in assay [11] it was 1.39; in assay [15], 1.42; in [17], -0.115. In addition, the composite z-score was 1.43 in [18], 0.794 in assay [19] and -0.164 in assay [20]. In addition, the z-score was 0.224 (inactive) in assay [8]; -0.441 (inactive) in [12]; -0.705 (inactive) in assay [13]; 0.198 (inactive) in assay [14]; -0.608 (inactive) in assay [16].
With `CCCC[C@@H](O)C1=C(COc2ccccc2)C[C@H]2C(=O)N(Cc3ccccc3)C(=O)[C@H]2[C@H]1CO`, the composite z-score in [1] is -0.123; in [2], 0.195; in assay [3], -0.147; in [4], 0.479; in assay [5], 0.339; in assay [6], 1.01. The composite z-score in assay [7] is 0.426; in assay [9], -0.0226; in assay [10], -0.449; in [11], 0.287; in [15] it was 0.492; in assay [17], -0.0907. Further, the composite z-score was 0.517 in [18], 0.323 in assay [19] and -0.0828 in assay [20]. The z-score in assay [8] was -0.791 (inactive); in assay [12] it was 0.298 (inactive); in [13], -0.336 (inactive); in assay [14], 0.361 (inactive); in assay [16], 0.672 (inactive).
With `C=CC[C@H](OC(=O)Nc1ccc(SC)cc1)c1ccc(O)c2ccccc12`, the composite z-score was 0.0792 in assay [1]; 0.104 in [2]; 0.0536 in assay [3]; 0.254 in assay [4]; 1.3 in assay [5]; 1.75 in [6]. Moreover, the composite z-score was 1.33 in assay [7]; 0.385 in assay [9]; 0.176 in [10]; 1.54 in assay [11]; 2.8 in assay [15]; -0.112 in [17]. In addition, the composite z-score in assay [18] was 1.1; in assay [19] it was 1.1; in [20], -0.128. Also, the z-score in [8] is 7.23 (inactive); in assay [12], -23.9 (active); in [13], -19.8 (active); in assay [14] it was -1.38 (inactive); in [16] it was 1.42 (inactive).
With `C=CCNC(=O)[C@@H]1[C@H]2C(=O)O[C@H](c3ccccc3)[C@H](c3ccccc3)N2[C@H](c2ccccc2OCCO)[C@@]12C(=O)N(C(=O)OCCOC)c1ccc(C#CC3(O)CCCCCC3)cc12`, the composite z-score is -0.249 in assay [1]; 0.356 in assay [2]; -0.0004 in [3]; 0.427 in assay [4]; 1.14 in [5]; 1.16 in assay [6]. For the same compound, the composite z-score was 1.14 in [7]; 0.771 in assay [9]; -0.0994 in assay [10]; 1.56 in assay [11]; 2.86 in [15]; -0.0146 in assay [17]. Moreover, the composite z-score is 1.02 in assay [18], 1.1 in assay [19] and -0.0177 in assay [20]. Further, the z-score in [8] is -0.257 (inactive); in [12] it was 0.0171 (inactive); in [13], -0.0365 (inactive); in assay [14], 5.23 (inactive); in [16], 1.41 (inactive).
`CC(C)N1CC=CC23O[C@@H]4C=CCCOC(=O)C4[C@H]2C(=O)N(CCCO)[C@@H]3C1=O` (stereo not given in full): the composite z-score is -0.339 in assay [1]; -0.0962 in assay [2]; -0.12 in assay [3]; -0.458 in assay [4]; -0.693 in [5]; -0.491 in assay [6]. In addition, the composite z-score in assay [7] is 0.059; in assay [9] it was 0.002; in [10], 0.0505; in [11] it was 0.521; in [15], 2.1; in assay [17], -0.215. In addition, the composite z-score in assay [18] was -0.0322; in assay [19], 0.236; in assay [20], -0.226. The z-score is -0.395 (inactive) in assay [8]; -0.198 (inactive) in assay [12]; -0.861 (inactive) in assay [13]; -0.824 (inactive) in assay [14]; 2.83 (inactive) in [16].
